Measured values from PubChem BioAssay AID493131 (Broad Institute, 2011).
In all, about 340,000 compounds went through this assay and about 3,300 (0.97%) were called active.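 The calls were made as follows: active = mean activation above about 17%, with every replicate also reaching it (limit read from the data, passing the limit was not always enough); inconclusive = only one of the two conditions met; inactive = the rest.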 Shown is part of a subset that was picked to be rich in actives.

The molecules below were run against Protein FosB (Mus musculus) (UniProt P13346) (assay: enhancers of mouse delta FosB DNA binding – biochemical, fluorescence polarization, TAMRA-CDK5 oligo, single point, primary screen (AID 493131;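 also: fluorescence polarization rise as delta FosB binds a TAMRA Cdk5 AP-1 oligo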)). Conditions: purified delta FosB, at 25 µM, active compounds read high, percent of positive-control signal above neutral wells.
Sequence of Protein FosB (Mus musculus) (P13346 whole entry, looked up): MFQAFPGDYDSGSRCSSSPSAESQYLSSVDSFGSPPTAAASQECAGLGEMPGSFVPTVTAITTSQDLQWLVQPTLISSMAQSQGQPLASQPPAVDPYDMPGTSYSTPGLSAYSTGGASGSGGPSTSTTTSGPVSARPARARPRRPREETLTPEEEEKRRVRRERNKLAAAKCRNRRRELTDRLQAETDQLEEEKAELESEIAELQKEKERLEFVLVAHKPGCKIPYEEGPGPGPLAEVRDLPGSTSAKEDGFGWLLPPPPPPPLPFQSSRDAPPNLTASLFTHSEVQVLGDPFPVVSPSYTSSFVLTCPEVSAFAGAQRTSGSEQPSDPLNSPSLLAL

Structure (SMILES) | activation
O=C(CN(C(=O)CCC(=O)Nc1nccs1)c1ccc(F)cc1)NCc1ccc2c(c1)OCO2 | 6.39% (inactive)
CC[C@@H](C)[C@@H]1CN([C@@H](C)CN2CCC[C@H]2CN2C(N)=NC[C@H]2C(C)C)C(=N)N1CCc1ccc(Cl)c(Cl)c1 | 23.1% (active)
O=C(CN(Cc1ccccc1)C(=O)CCC(=O)Nc1ccccn1)NCCc1ccccc1 | -12.5% (inactive)
CC(Sc1nc(-c2ccccc2)cc(C(F)(F)F)n1)C(=O)Nc1ccc2c(c1)OCO2 (stereo not given) | 30.4% (active)
O=C(N/N=C/c1ccc(OCc2ccccc2)cc1)c1ccc(O)cc1 | 19.7% (active)
C/C(=N\NC(=O)c1ccccc1F)c1ccccn1 | -8.45% (inactive)
CCC(=O)Nc1ccc2nc(C)n(Cc3ccccc3Cl)c(=O)c2c1 | -9.12% (inactive)
CC(=O)Nc1ccc(S(=O)(=O)N(C)c2nc3ccccc3nc2Cl)cc1 | -7.23% (inactive)
O=C(CN1C(=O)c2cccc3cccc(c23)C1=O)N1CCCCC1 | 2.41% (inactive)
O=C(NCCCn1ccnc1)C1CCCN(S(=O)(=O)c2cc(Cl)ccc2Cl)C1 (stereo not given) | -4.73% (inactive)
COc1cccc(NC(=O)COC(=O)CCOc2ccccc2OC)c1 | 2.67% (inactive)
O=C(N/N=C/c1ccco1)c1csc2c1CCCC2 | 2.38% (inactive)
Nc1ccc(C(=O)OCC(=O)NC2CCS(=O)(=O)C2)cc1[N+](=O)[O-] (stereo not given) | -1.21% (inactive)
CCn1c(=O)c2cc(C(=O)Nc3cccc(C(C)=O)c3)sc2c2ccccc21 | 73.2% (active)
O=C1c2ccccc2C(=O)N1CCCCCCN1C(=O)c2ccccc2C1=O | -2.1% (inactive)
O=S(=O)(c1ccc(Cl)cc1)c1nc(-c2ccccc2F)oc1NCCN1CCOCC1 | -12.7% (inactive)
COc1ccccc1N1CCN(C(=O)c2cc(=O)c3cc(C)cc(C)c3o2)CC1 | -12.4% (inactive)
O=C(NCc1ccc2c(c1)OCO2)c1cc([N+](=O)[O-])ccc1N1CCOCC1 | 5.71% (inactive)
COc1ccc(Nc2nc(NCc3ccco3)nc(N/N=C/c3ccccc3Cl)n2)cc1 | 43% (active)
CC(Sc1nnnn1C1CCCCC1)C(=O)O (stereo not given) | 1.4% (inactive)
CCNC(=O)COC(=O)/C=C/c1c(C)nn(Cc2cccc(OC)c2)c1Cl | -7.6% (inactive)
O=C1CCNCCN1[C@H](CO)Cc1ccccc1 | -2.28% (inactive)
CC(C)C(OC(=O)c1cccs1)C(=O)NC1CCCCC1 (stereo not given) | 0.731% (inactive)

Structure (SMILES) | activation
Nc1nnc(SCC(=O)OCc2ccc(Cl)c(Cl)c2)s1 | -5.37% (inactive)
CC(=O)c1cccc(NC(=O)[C@@H](NC(N)=O)C(C)C)c1 | 2.28% (inactive)
CCOc1ccccc1NC(=O)Cn1nnc(C(=O)NCc2cccs2)c1N | 28.6% (active)
COc1ccc(-c2cc3n(n2)CCc2nc4ccccc4n2-3)cc1 | 18.1% (active)
CCN(CC(=O)NCc1ccc(F)cc1)S(=O)(=O)c1ccc(Cl)s1 | 6.54% (inactive)
CN1CCN(c2nc(Nc3ccc(O)cc3)nc3ccccc23)CC1 | 10.9% (inactive)
COC(=O)c1scc(C)c1NC(=O)CSc1ccc(Cl)cc1 | 35% (active)
COc1cc(-c2nnn(CC(=O)NCc3ccccc3)n2)cc(OC)c1OC | -0.135% (inactive)
CC(C)c1c(C(=O)N/N=C/c2ccc(-c3ccccc3)cc2)nnn1-c1nonc1N | -2.45% (inactive)
C#CCOCCOCCOCCNc1nc(N2CCN(C(=O)[C@H](CCC(=O)O)n3cc(CN)nn3)CC2)nc(N2CCN(C(=O)[C@H](CCC(=O)O)n3cc(CN)nn3)CC2)n1 | -0.339% (inactive)
O=S(=O)(NCC1CN(S(=O)(=O)c2ccc3c(c2)OCCO3)C1)c1c(F)cccc1F | 2.95% (inactive)
CC(=O)NC(Cc1ccc(F)c(F)c1)C(=O)NC1CCN(c2nnnn2-c2ccccc2)CC1 (stereo not given) | -5.56% (inactive)
N#CCCN1CCN(S(=O)(=O)c2ccc(S(=O)(=O)NC3CCCCC3)cc2)CC1 | -3.88% (inactive)
Cc1ccc(SCC(=O)Nc2ccc3c(c2)OCCO3)cc1 | -1.62% (inactive)
CC(=O)Nc1ccc(S(=O)(=O)NCC(=O)OCc2cc(=O)oc3ccc4ccccc4c23)cc1 | 38.6% (active)
CCc1ccc2nc(N(CCCN(C)C)C(=O)c3ccc4c(c3)OCCO4)sc2c1 | -10.5% (inactive)
COc1cccc(CNC(=O)Cc2csc(Nc3nc(=S)[nH]c4ccccc34)n2)c1 | 12.2% (inactive)
COc1ccc(C(CNC(=O)c2cccc(S(=O)(=O)Nc3ccc(Br)cc3)c2)N(C)C)cc1 (stereo not given) | 14% (inactive)
CS(=O)(=O)N(CC(=O)NCc1ccco1)c1ccc2c(c1)OCO2 | 2.32% (inactive)
CCN(C(=O)CSc1nc2ccccc2n1CC)C1CCS(=O)(=O)C1 (stereo not given) | -12.5% (inactive)
COc1ccc(C)cc1NC(=O)CSc1cccc[n+]1[O-] | 6.31% (inactive)
CC(C)c1cc(C(=O)O)on1 | 5.07% (inactive)
COc1ccc(Cn2c(=O)cc(C)[nH]c2=S)cc1 | -1.58% (inactive)

Structure (SMILES) | activation
Cc1nn(CC(=O)N2CCCCC2)c(=O)c2nn(-c3ccccc3)c(C)c12 | -5.62% (inactive)
Cc1cc(SCC(=O)NCCN2C(=O)CSC2=O)nc2ccccc12 | 5.19% (inactive)
COc1ccc(CNC(=O)C(C)n2nc(C)c3c(C)n(-c4ccccc4)nc3c2=O)c(OC)c1 (stereo not given) | -16.4% (inactive)
CC(C)Sc1nc(N)nc2c1ncn2C1OC(CO)C(O)C1O (stereo not given) | -4.1% (inactive)
N#Cc1c(NC(=O)CSc2nc3ccccc3c(=O)n2Cc2ccco2)sc2c1CCCC2 | 6.6% (inactive)
Cn1ncc2c(NNC(=O)Cc3cccc4ccccc34)ncnc21 | 2.75% (inactive)
NC(=NC(=O)c1ccccc1)C1=C(O)CCC1=O | -12.8% (inactive)
Nc1nonc1-n1nnc(C(=O)N/N=C/c2ccc(Cl)cc2)c1-c1ccc2c(c1)OCO2 | 32.2% (active)
Cc1ccccc1NC(=O)c1ccc(COc2ccc3c(C)cc(=O)oc3c2)cc1 | 22.2% (active)
O=c1c(/C=N/O)coc2ccc(Cl)cc12 | -6.61% (inactive)
CN(CCNC(=O)c1cc2c(-c3ccccc3F)nn(C)c2s1)C1CCCCC1 | -29% (inactive)
CN(CC(=O)Nc1ccc(Cl)cc1)C(=O)c1ccc(COc2ccccc2)cc1 | -1.5% (inactive)
O=S(=O)(Nc1ccc(OC(F)(F)F)cc1)c1cccc2nonc12 | 2.63% (inactive)
C#CCOCCOCCOCCNc1nc(N2CCN(C(=O)[C@H](CCCCN)n3cc([C@@H](N)C(C)CC)nn3)CC2)nc(N2CCN(C(=O)[C@H](Cc3ccc(O)cc3)n3cc([C@@H](N)C(C)CC)nn3)CC2)n1 (stereo not given in full) | 15.3% (inactive)
COc1cccc(CN(C)CC(=O)Nc2sc3c(c2C#N)CCC3)c1 | -3.77% (inactive)
Cn1ccnc1SCC(=O)Nc1ccc2c(c1)OCCO2 | -4.18% (inactive)
COC(=O)CC1=NN(c2nc(C)cc(C)n2)C(=O)C1 | 0.664% (inactive)
Brc1ccccc1C1Nc2cccc3cccc(c23)N1 | -8.49% (inactive)
Cc1ccc(C)c(NC(=O)C(OC(=O)c2ccc(C)s2)c2ccccc2)c1 (stereo not given) | 23.6% (active)
COc1ccccc1C1=Nc2cccc3cccc(c23)N1 | -1.27% (inactive)
COc1ccc(CCNC(=O)CSc2nc3[nH]ncc3c(=O)n2-c2cccc(C(F)(F)F)c2)cc1OC | 0.114% (inactive)
Cc1ccc(Cn2nnc3c(=O)n(CC(=O)N4CCCCC4)cnc32)cc1 | 3.79% (inactive)
Cc1cc(C)cc(NC(=O)CN2C(=O)c3ccccc3C2=O)c1 | 3.94% (inactive)

Structure (SMILES) | activation
CCn1ccnc1CNC(=O)CC1C(=O)NCCN1Cc1ccc(F)cc1Cl (stereo not given) | -11.3% (inactive)
COc1ccc(C(=O)Nc2ccccc2C(=O)N/N=C/c2ccccc2OC)cc1 | 38% (active)
COc1cc(NS(=O)(=O)c2ccc(NC(=O)c3ccc([N+](=O)[O-])cc3)cc2)ncn1 | -0.999% (inactive)
O=C(CN1CCN(S(=O)(=O)/C=C/c2ccccc2)CC1)NC(=O)NCc1ccco1 | -9.92% (inactive)
COc1ccc(OC)c(-n2c(=S)[nH]c3cc(C(=O)N4CCCCC4)ccc3c2=O)c1 | 0.446% (inactive)
Cn1c(=O)c2c(nc(Br)n2CCSc2nc3ccccc3o2)n(C)c1=O | 1.42% (inactive)
O=C(c1cccc(N2CCCC2=O)c1)N1CCOCC1 | -2.25% (inactive)
CCCc1nc2c([nH]1)C(c1cccnc1)C(C#N)=C(N)O2 (stereo not given) | -0.0522% (inactive)
Cc1cc(NC(=O)Nc2c[nH]c(=O)[nH]c2=O)ccc1Br | 27% (active)
CCN(CC)CCOc1ccc2c(c1)C(=NNC(=O)c1ccccn1)c1cc(OCCN(CC)CC)ccc1-2 | 79.1% (active)
Cc1sc2ncnc(N3CCC(C(=O)Nc4ccc(F)cc4Cl)CC3)c2c1C | -2.12% (inactive)
O=C(/C(=C/c1cccc(Cl)c1)c1nc2ccccc2[nH]1)c1ccccc1 | 0.879% (inactive)
CCC1=C(OC(=O)N(CC)CC)N2C(=O)OC(=NCCc3c[nH]c4ccccc34)[C@]2(C)[C@H]2C1=CC[C@H]1C(=O)N(CC)C(=O)[C@H]12 | -18.3% (inactive)
CS(=O)(=O)N1CCc2nc(-c3ccccc3)sc2C1 | -1.76% (inactive)
O=C(N/N=C/c1ccco1)c1ccc(NC(=O)C2CC2)cc1 | 31.9% (active)
Cc1cc(C)n2nc(CNS(=O)(=O)c3c(F)c(F)c(F)c(F)c3F)nc2n1 | -1.9% (inactive)
COc1ccc2c(c1)c(=Cc1ccc(N(C)C)cc1)c1cc(-c3ccccc3)[n+](C)n12 | 126% (active)
Cc1ccc(NC(=O)C(CC(=O)O)C2CCCO2)c(C)c1 (stereo not given) | -0.253% (inactive)
O=C(CCc1ccccc1)Nc1ccc(NC(=O)C2CC2)nc1 | 4.2% (inactive)
CC(OC(=O)c1cc2ccccc2o1)C(=O)Nc1ccc(N2CCOCC2)cc1 (stereo not given) | -0.675% (inactive)
COc1ccccc1CNC(=O)Cn1c(=O)oc2cc(Cl)ccc21 | 46.6% (active)
